The subject of experiment [1] is turtle Estrogen Receptor (ERa), gene 101933533. Nature of the experiment: ATG_trERa_XSP2: Attagene TRANS-FACTORIAL Multi-Species (XSP2) HepG2 Assay for turtle Estrogen Receptor (ERa) (AID 2283812).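 Further: actives raise reporter signal above DMSO so AC50 reflects agonist activity.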 The procedure, abridged: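 Readout is reporter mRNA quantified by RT-PCR with capillary electrophoresis after 24 h compound exposure, increase relative to DMSO. Uses transiently transfected human HepG2 liver cells carrying a chimeric turtle ERa-Gal4 receptor driving GAL4-UAS reporters.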

Experiment [2] deals with zebrafish Estrogen Receptor (ER1), esr1 (gene 259252) (UniProt P57717). Nature of the experiment: ATG_zfER1_XSP2: Attagene TRANS-FACTORIAL Multi-Species (XSP2) HepG2 Assay for zebrafish Estrogen Receptor (ER1) (AID 2283816). The procedure, abridged: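 After 24 h compound exposure, RNA from transfected HepG2 cells was reverse-transcribed and reporter transcripts resolved by capillary electrophoresis. The TRANS format reads exogenous zebrafish ER1-Gal4 chimera activity on GAL4-UAS elements; gain of signal against DMSO.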
Chain of zebrafish Estrogen Receptor (ER1), esr1 (gene 259252) (P57717 whole entry, looked up, the tested form may be a part): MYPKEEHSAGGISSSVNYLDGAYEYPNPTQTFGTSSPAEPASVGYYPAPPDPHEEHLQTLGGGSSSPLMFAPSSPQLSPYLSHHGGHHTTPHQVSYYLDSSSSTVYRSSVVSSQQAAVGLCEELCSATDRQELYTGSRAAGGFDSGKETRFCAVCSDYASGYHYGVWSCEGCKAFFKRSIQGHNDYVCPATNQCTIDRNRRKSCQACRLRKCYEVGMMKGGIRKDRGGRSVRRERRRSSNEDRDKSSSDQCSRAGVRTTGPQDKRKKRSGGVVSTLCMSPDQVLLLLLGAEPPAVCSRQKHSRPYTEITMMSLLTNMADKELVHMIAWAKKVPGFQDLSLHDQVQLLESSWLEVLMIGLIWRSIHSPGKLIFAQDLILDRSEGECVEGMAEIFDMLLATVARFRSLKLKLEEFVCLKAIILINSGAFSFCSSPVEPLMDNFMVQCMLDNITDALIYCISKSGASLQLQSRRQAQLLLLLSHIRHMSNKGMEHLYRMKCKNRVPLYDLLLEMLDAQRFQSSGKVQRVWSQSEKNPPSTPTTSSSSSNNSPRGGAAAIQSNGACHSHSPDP

The target in experiment [3] is chicken Estrogen Receptor (ERa), ESR1 (gene 396099) (UniProt P06212). As to the kind of experiment: ATG_chERa_XSP2: Attagene TRANS-FACTORIAL Multi-Species (XSP2) HepG2 Assay for chicken Estrogen Receptor (ERa) (AID 2283817).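 Further: actives raise reporter signal above DMSO so AC50 reflects ER activation.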 In outline:
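Reporter mRNA induction read by RT-PCR, fluorescent labelling and capillary electrophoresis after 24 h exposure; positive-direction fit against DMSO baseline. HepG2 cells transfected with multiplexed GAL4-UAS units including chicken ERa chimera; medium contained 3 nM 6-alpha-fluorotestosterone plus 1.5 nM norgestrel.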

Experiment [4] has as its system zebrafish Estrogen Receptor (ER2a), gene 317734. Nature of the experiment: ATG_zfER2a_XSP2: Attagene TRANS-FACTORIAL Multi-Species (XSP2) HepG2 Assay for zebrafish Estrogen Receptor (ER2a) (AID 2283818).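 Further: hits raise reporter mRNA so AC50 reflects activation of zebrafish ER2a.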 In outline:
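Multiplexed trans-reporter readout: RT-PCR then capillary electrophoresis of reporter transcripts after 24 h compound treatment. Human HepG2 carries transfected zebrafish ER2a-Gal4 chimera; 3 nM 6-alpha-fluorotestosterone plus 1.5 nM norgestrel present. Induction scored against DMSO.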

Experiment [5] relates to chicken Androgen Receptor (AR), gene 422165. As to the kind of experiment: ATG_chAR_XSP2: Attagene TRANS-FACTORIAL Multi-Species (XSP2) HepG2 Assay for chicken Androgen Receptor (AR) (AID 2283819).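 Further: hits raise reporter mRNA above DMSO so potency is for activation.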 In outline: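 Readout is reporter mRNA induction via RT-PCR/capillary electrophoresis after 24 h chemical exposure, positive direction relative to DMSO. Transiently transfected HepG2 express chimeric chicken AR–GAL4; AR stimulated by 3 nM 6-alpha-fluorotestosterone and 1.5 nM norgestrel.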

Experiment [6] relates to frog Estrogen Receptor (ER), gene 398734. As to the kind of experiment: ATG_frER1_XSP2: Attagene TRANS-FACTORIAL Multi-Species (XSP2) HepG2 Assay for frog Estrogen Receptor (ER) (AID 2283821).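 Further: hits raise reporter mRNA above DMSO baseline so potency means agonist or activator.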 In outline:
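HepG2 cells transiently transfected with multiplexed GAL4-UAS reporter units expressing chimeric NR-Gal4 proteins (TRANS format) were dosed for 24 h. Reporter mRNA was quantified by RT-PCR, FAM primer extension, HpaI digestion and capillary electrophoresis; gain of signal relative to DMSO.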

Experiment [7] relates to zebrafish Estrogen Receptor (ER2b), gene 317733. As to the kind of experiment: ATG_zfER2b_XSP2: Attagene TRANS-FACTORIAL Multi-Species (XSP2) HepG2 Assay for zebrafish Estrogen Receptor (ER2b) (AID 2283823).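 Further: fitted upward as reporter gain over DMSO so potency reflects activation.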 The procedure, abridged:
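Reporter transcripts quantified by RT-PCR, fluorescent labelling and capillary electrophoresis after 24 h dosing of transfected HepG2 expressing zebrafish ER2b-GAL4 fusion. Medium contained 3 nM 6-alpha-fluorotestosterone plus 1.5 nM norgestrel; DMSO baseline.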

Experiment [8] deals with Estrogen receptor (Homo sapiens) (UniProt P03372). As to the kind of experiment: ATG_hERa_XSP2: Attagene TRANS-FACTORIAL Multi-Species (XSP2) HepG2 Assay for human Estrogen Receptor (ERa) (AID 2283827). In outline:
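Trans-activation of exogenous human ERa-Gal4 chimera read in HepG2 as reporter transcript after 24 h exposure; medium included 3 nM 6-alpha-fluorotestosterone and 1.5 nM norgestrel. Quantified by RT-PCR with capillary electrophoresis, positive-direction fitting against DMSO.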

The test system of experiment [9] is frog Estrogen Receptor (ER2), gene 100174814. Nature of the experiment: ATG_frER2_XSP2: Attagene TRANS-FACTORIAL Multi-Species (XSP2) HepG2 Assay for frog Estrogen Receptor (ER2) (AID 2283828). In outline:
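Read-out: reporter transcript levels by RT-PCR with 6-FAM primer extension, HpaI digestion and capillary electrophoresis, scored as induction over DMSO control. Transfected HepG2 carrying Xenopus ER2–GAL4 chimera; compounds incubated 24 h.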

In experiment [10] the target is Peroxisome proliferator-activated receptor gamma (Homo sapiens) (UniProt P37231). Nature of the experiment: ATG_hPPARg_XSP2: Attagene TRANS-FACTORIAL Multi-Species (XSP2) HepG2 Assay for human Peroxisome Proliferator-activated Receptor gamma (PPARg) (AID 2283829).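 Further: actives raise reporter mRNA above DMSO so AC50 reflects PPARg activation.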 In outline:
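HepG2 cells transiently transfected with GAL4-UAS reporter units driven by chimeric NR-Gal4 proteins; androgen receptor stimulated with 3 nM 6-alpha-fluorotestosterone and 1.5 nM norgestrel. After 24 h, reporter mRNA quantified by RT-PCR and capillary electrophoresis versus DMSO.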

The target of experiment [11] is mouse Peroxisome Proliferator-activated Receptor gamma (PPARg), Pparg (gene 19016) (UniProt P37238). As to the kind of experiment: ATG_mPPARg_XSP2: Attagene TRANS-FACTORIAL Multi-Species (XSP2) HepG2 Assay for mouse Peroxisome Proliferator-activated Receptor gamma (PPARg) (AID 2283830).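 Further: hits are gains in reporter mRNA above DMSO so AC50 marks activation.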 In outline: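 Multiplexed TRANS reporter readout: after 24 h chemical exposure of transfected HepG2 cells (with 3 nM 6-alpha-fluorotestosterone, 1.5 nM norgestrel present), RNA reverse-transcribed, amplified, 6-FAM-labelled and resolved by capillary electrophoresis; mouse PPARg-Gal4 induction scored against DMSO.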
Chain of mouse Peroxisome Proliferator-activated Receptor gamma (PPARg), Pparg (gene 19016) (P37238 whole entry, looked up, the tested form may be a part): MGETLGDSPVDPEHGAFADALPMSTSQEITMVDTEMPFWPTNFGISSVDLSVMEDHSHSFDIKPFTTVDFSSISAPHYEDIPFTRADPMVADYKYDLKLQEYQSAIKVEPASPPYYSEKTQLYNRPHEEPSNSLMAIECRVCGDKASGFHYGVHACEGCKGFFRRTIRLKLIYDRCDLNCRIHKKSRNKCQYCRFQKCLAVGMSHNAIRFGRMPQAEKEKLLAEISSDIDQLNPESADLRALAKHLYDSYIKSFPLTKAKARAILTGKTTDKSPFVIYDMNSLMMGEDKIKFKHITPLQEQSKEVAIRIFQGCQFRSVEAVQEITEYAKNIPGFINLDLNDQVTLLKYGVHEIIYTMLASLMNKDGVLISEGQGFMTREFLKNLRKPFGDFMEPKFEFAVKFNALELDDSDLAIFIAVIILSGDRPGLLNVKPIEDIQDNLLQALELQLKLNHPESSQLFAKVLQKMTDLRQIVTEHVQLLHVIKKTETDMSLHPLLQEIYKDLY

Experiment [12] deals with Nuclear receptor subfamily 1 group I member 2 (Mus musculus) (UniProt O54915). As to the kind of experiment: ATG_mPXR_XSP2: Attagene TRANS-FACTORIAL Multi-Species (XSP1) HepG2 Assay for mouse Pregnane X Receptor (PXR) (AID 2283831). In outline:
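HepG2 cells transiently transfected with GAL4-UAS reporter units expressing chimeric NR-Gal4 proteins; 24 h compound exposure. Reporter mRNA quantified by RT-PCR and capillary electrophoresis fluorescence; gain of signal fitted against DMSO.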

The target in experiment [13] is zebrafish Thyroid Hormone Receptor alpha (TRa), thraa (gene 30670) (UniProt Q98867). As to the kind of experiment: ATG_zfTRa_XSP2: Attagene TRANS-FACTORIAL Multi-Species (XSP1) HepG2 Assay for zebrafish Thyroid Hormone Receptor alpha (TRa) (AID 2283832).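 Further: actives raise zebrafish TRa-Gal4 reporter transcript above DMSO baseline.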 The procedure, abridged:
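Chimeric zebrafish TRa-Gal4 activity read in transfected human HepG2 as GAL4-UAS reporter transcripts, 24 h post-dose, via RT-PCR with labeled primer extension and capillary electrophoresis. Medium also carries 3 nM 6-alpha-fluorotestosterone and 1.5 nM norgestrel; DMSO baseline.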

In experiment [14] the test system is zebrafish Peroxisome Proliferator-activated Receptor gamma (PPARg), gene 557037. Nature of the experiment: ATG_zfPPARg_XSP2: Attagene TRANS-FACTORIAL Multi-Species (XSP2) HepG2 Assay for zebrafish Peroxisome Proliferator-activated Receptor gamma (PPARg) (AID 2283833).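 Further: actives increase reporter signal over DMSO so AC50 reflects activation.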 In outline: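 HepG2 cells transiently transfected with multiplexed GAL4-UAS reporter units expressing chimeric NR-Gal4 receptors, dosed 24 h. Reporter mRNA quantified by RT-PCR, fluorescent labelling, HpaI digestion and capillary electrophoresis; gain of signal fitted against DMSO.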

Experiment [15] has as its system turtle Thyroid Hormone Receptor, alpha (TRa), gene 101949057. Nature of the experiment: ATG_trTRa_XSP2: Attagene TRANS-FACTORIAL Multi-Species (XSP1) HepG2 Assay for turtle Thyroid Hormone Receptor, alpha (TRa) (AID 2283834).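 Further: hits raise reporter mRNA over the DMSO baseline so AC50 marks activators.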 In outline: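 HepG2 cells transiently transfected with GAL4-UAS reporter units for chimeric turtle TRa-Gal4; mRNA measured 24 h after dosing by RT-PCR and capillary electrophoresis fluorescence, gain of signal fitted against DMSO.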

Experiment [16] in a line: ATG_M_61_XSP2: Attagene TRANS-FACTORIAL Multi-Species (XSP2) HepG2 Assay for M61 Transcription Factor (Internal Marker) (AID 2283835; active means hit-call score of the fitted dose curve at least 0.9, where 1 is the maximum; inactive means score below 0.9;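 further: active means a rise in signal above the DMSO baseline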). The procedure, abridged:
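Internal background marker, read as RT-PCR/capillary-electrophoresis reporter mRNA 24 h post-dose in transiently transfected HepG2 cells. Androgen receptor stimulated with 3 nM 6-alpha-fluorotestosterone plus 1.5 nM norgestrel; gain of signal versus DMSO analysed.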

In experiment [17] the target is zebrafish Thyroid Hormone Receptor beta (TRb), thrb (gene 30607) (UniProt Q9PVE4). As to the kind of experiment: ATG_zfTRb_XSP2: Attagene TRANS-FACTORIAL Multi-Species (XSP1) HepG2 Assay for zebrafish Thyroid Hormone Receptor beta (TRb) (AID 2283836). In outline:
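Reporter transcripts measured by RT-PCR, 6-FAM labelling, HpaI digestion and capillary electrophoresis after 24 h chemical exposure. Human HepG2 cells carry an exogenous zebrafish TRb-GAL4 chimera; medium included 3 nM 6-alpha-fluorotestosterone plus 1.5 nM norgestrel.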

Experiment [18] can be described thus: ATG_XTT_Cytotoxicity_XSP2: Cytotoxicity Assessment in the Attagene TRANS-FACTORIAL Multi-Species (XSP2) HepG2 Assay (AID 2283837). The procedure, abridged: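 XTT-based cell number read-out in human HepG2 liver cells carrying transfected reporter units, measured 24 h after chemical dosing. Activity is signal loss versus DMSO baseline.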
In experiment [19] the target is Estrogen receptor beta (Homo sapiens) (UniProt Q92731). Nature of the experiment: ATG_hERb_XSP2: Attagene TRANS-FACTORIAL Multi-Species (XSP2) HepG2 Assay for human Estrogen Receptor (ERb) (AID 2283813).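 Further: actives raise reporter mRNA above DMSO so AC50 reflects agonist induction.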 The procedure, abridged:
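Transient TRANS reporter system in HepG2: after 24 h of chemical, RNA is reverse-transcribed, reporter cDNA amplified, FAM-labelled and sized by capillary electrophoresis. Induction of the human ERb-Gal4 reporter is measured relative to DMSO.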

Experiment [20] concerns zebrafish Androgen Receptor (AR), gene 100005148. As to the kind of experiment: ATG_zfAR_XSP2: Attagene TRANS-FACTORIAL Multi-Species (XSP2) HepG2 Assay for zebrafish Androgen Receptor (AR) (AID 2283825).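 Further: hits raise reporter mRNA above DMSO so AC50 reflects agonist-type gain.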 In outline:
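After 24 h compound exposure in medium with 3 nM 6-alpha-fluorotestosterone plus 1.5 nM norgestrel, HepG2 cells carrying zebrafish AR–GAL4 reporter constructs were assessed for reporter mRNA gain by RT-PCR and capillary electrophoresis.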

A word on the AC50: it is the concentration at which the activity in the assay is half-maximal.

Structures are written as SMILES. Where “and” joins values, the source holds several entries; their conditions need not be identical. Equal entries are not always repeated. Inconclusive results are not listed. Some structures have more than one record in an assay (separate samples or runs), and their calls can disagree. Calls of active or inactive are those of the source. How the source made its calls, unless noted: active means hit-call score of the fitted dose curve at least 0.9, where 1 is the maximum; inconclusive means response in the unintended direction; inactive means score below 0.9.

Chain of Nuclear receptor subfamily 1 group I member 2 (Mus musculus) (O54915 whole entry, looked up, the tested form may be a part): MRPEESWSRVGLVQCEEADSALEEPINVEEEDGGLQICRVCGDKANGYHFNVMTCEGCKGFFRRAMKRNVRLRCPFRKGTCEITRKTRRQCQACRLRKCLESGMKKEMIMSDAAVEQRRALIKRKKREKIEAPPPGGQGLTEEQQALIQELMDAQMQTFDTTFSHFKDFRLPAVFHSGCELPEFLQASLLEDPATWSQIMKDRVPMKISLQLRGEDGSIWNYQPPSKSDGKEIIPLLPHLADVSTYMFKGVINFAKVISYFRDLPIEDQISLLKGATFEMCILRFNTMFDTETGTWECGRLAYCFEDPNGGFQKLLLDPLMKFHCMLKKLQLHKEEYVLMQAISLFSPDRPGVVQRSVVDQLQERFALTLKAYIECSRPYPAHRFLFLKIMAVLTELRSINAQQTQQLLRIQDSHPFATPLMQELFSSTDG
Chain of Peroxisome proliferator-activated receptor gamma (Homo sapiens) (P37231 whole entry, looked up, the tested form may be a part): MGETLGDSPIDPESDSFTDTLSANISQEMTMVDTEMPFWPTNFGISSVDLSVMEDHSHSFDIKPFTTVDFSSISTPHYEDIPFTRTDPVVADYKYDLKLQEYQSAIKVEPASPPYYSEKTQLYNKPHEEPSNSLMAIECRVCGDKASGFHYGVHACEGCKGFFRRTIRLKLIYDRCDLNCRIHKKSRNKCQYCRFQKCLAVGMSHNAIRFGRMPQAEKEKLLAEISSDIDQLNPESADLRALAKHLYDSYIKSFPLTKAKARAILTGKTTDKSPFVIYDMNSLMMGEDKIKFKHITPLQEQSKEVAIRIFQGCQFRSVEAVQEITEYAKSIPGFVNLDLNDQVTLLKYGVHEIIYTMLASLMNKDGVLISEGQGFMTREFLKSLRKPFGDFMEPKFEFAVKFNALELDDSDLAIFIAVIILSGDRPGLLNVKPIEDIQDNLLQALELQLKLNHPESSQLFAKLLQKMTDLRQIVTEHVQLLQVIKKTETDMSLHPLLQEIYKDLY
Chain of zebrafish Thyroid Hormone Receptor beta (TRb), thrb (gene 30607) (Q9PVE4 whole entry, looked up, the tested form may be a part): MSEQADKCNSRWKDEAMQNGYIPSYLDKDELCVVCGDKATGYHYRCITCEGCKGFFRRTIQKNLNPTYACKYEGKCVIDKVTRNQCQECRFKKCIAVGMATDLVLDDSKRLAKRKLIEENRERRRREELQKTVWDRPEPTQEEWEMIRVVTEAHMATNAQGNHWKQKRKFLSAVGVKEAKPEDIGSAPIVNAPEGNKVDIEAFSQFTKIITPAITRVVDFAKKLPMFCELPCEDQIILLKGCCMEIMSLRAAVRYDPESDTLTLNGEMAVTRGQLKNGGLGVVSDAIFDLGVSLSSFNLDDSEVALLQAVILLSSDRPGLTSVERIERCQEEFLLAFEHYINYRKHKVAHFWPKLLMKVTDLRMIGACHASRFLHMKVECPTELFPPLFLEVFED
Chain of chicken Estrogen Receptor (ERa), ESR1 (gene 396099) (P06212 whole entry, looked up, the tested form may be a part): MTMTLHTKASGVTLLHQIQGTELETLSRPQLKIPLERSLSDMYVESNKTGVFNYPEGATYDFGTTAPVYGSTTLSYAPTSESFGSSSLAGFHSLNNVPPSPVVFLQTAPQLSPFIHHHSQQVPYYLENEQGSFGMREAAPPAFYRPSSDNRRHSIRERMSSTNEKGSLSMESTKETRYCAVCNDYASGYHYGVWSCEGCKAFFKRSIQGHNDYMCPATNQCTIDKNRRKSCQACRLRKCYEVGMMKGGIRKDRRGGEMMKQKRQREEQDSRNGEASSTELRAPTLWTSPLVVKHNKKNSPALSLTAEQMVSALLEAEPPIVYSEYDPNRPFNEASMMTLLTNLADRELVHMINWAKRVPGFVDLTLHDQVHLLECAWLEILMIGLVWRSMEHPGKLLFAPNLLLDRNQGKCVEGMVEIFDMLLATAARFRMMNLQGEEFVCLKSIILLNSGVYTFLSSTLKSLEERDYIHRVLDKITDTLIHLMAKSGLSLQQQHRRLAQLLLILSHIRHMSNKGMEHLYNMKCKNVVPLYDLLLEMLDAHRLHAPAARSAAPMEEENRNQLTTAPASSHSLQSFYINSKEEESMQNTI
Chain of Estrogen receptor (Homo sapiens) (P03372 whole entry, looked up, the tested form may be a part): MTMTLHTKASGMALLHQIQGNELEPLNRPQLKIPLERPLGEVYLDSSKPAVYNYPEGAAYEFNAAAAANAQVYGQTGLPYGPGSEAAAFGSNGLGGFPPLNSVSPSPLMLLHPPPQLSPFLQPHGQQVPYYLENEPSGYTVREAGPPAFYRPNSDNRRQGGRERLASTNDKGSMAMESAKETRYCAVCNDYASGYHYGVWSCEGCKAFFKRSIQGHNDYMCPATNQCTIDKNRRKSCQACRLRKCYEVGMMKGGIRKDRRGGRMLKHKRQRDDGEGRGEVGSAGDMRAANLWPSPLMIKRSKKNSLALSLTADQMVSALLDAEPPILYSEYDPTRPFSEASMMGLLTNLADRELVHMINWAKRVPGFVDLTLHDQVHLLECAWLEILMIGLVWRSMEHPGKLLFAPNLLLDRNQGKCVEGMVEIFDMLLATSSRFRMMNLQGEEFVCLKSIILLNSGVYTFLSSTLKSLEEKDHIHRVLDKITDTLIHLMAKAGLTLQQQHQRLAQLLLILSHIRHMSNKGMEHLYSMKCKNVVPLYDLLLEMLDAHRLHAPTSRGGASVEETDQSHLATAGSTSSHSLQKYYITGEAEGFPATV
Chain of zebrafish Thyroid Hormone Receptor alpha (TRa), thraa (gene 30670) (Q98867 whole entry, looked up, the tested form may be a part): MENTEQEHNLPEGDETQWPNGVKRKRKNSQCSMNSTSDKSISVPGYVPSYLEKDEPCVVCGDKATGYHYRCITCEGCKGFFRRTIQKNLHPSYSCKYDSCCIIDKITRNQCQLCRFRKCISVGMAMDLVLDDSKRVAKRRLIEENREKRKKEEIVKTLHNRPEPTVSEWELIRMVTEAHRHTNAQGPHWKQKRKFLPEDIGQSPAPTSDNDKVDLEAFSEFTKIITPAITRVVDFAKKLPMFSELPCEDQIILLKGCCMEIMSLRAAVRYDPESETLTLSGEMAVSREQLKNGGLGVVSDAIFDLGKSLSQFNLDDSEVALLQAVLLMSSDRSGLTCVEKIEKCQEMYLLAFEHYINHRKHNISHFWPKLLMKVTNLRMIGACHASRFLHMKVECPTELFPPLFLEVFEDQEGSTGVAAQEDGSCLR
Chain of Estrogen receptor beta (Homo sapiens) (Q92731 whole entry, looked up, the tested form may be a part): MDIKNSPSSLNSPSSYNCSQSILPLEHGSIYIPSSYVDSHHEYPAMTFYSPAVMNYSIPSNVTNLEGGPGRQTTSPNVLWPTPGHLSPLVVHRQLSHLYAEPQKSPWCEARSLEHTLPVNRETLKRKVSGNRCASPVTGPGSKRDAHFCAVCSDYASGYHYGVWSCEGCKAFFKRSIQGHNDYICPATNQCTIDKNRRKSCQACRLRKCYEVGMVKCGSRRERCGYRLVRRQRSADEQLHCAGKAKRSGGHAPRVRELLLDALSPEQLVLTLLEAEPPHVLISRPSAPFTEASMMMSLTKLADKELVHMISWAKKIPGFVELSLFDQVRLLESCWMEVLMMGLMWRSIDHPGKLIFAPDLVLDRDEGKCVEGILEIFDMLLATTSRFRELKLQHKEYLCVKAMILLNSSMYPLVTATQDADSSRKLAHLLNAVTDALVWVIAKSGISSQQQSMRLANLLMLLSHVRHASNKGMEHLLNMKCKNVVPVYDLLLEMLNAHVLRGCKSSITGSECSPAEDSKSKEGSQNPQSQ

For `c1ccc(B(c2ccccc2)c2ccccc2)cc1`, the AC50 is 4.9 µM (active) and 7.88 µM (active) in [1]; 59.7 µM (active) and 22 µM (active) in experiment [2]; 5.78 µM (active) and 3.86 µM (active) in experiment [3]; 7.9 µM (active) and 9.53 µM (active) in [4]; 7.06 µM (active) and 7.56 µM (active) in [6]; 18.1 µM (active) and 10.8 µM (active) in [7]. The AC50 in experiment [8] is 7.53 µM (active) and 3.43 µM (active); in experiment [9], 6.89 µM (active) and 5.72 µM (active); in [10], 60.6 µM (active) and 40.8 µM (active); in experiment [11], 65.6 µM (active) and 45.9 µM (active); in experiment [12] it was 1.27 µM (active) and 4.39 µM (active); in experiment [14] it was 100 µM (active). Besides, the outcome in experiment [5], in [13], in experiment [15], in [16], in [17] and in experiment [18] was inactive.

Consider `C(=C(c1ccccc1)c1ccccc1)c1ccccc1`, for which the concentration at half-maximal activity (AC50) in [1] was 39.9 nM (active); in experiment [3], 29.1 nM (active); in experiment [7], 165 nM (active); in experiment [8] it was 46.1 nM (active); in [9], 25.3 nM (active). Also, the call in experiment [19], in [2], in experiment [6], in experiment [10], in experiment [11] and in [12] was inactive. Further, the result in [14], in experiment [15], in experiment [16] and in experiment [17] was inactive.

Take `O=C(OCCOCCOCCOC(=O)c1ccccc1)c1ccccc1`: the outcome in [1], in [2], in [3], in experiment [5], in experiment [6] and in experiment [7] was inactive. The outcome in [20], in [8], in [9], in experiment [10], in experiment [11] and in [13] was inactive. Moreover, the compound was classed as inactive in experiment [14], in experiment [15], in [16] and in [17]. For the same compound, the AC50 was 153000 nM (active) in experiment [7]; 26700 nM (active) in experiment [8]; 46.3 µM (active) in experiment [10]; 58.5 µM (active) in experiment [11]; 22.8 µM (active) in experiment [12].

In the case of `C#C[C@]1(O)CC[C@H]2[C@@H]3CCc4cc(OC)ccc4[C@H]3CC[C@@]21C`, the AC50 in experiment [1] was 0.21 nM (active) and 0.082 nM (active); in [2] it was 10.2 nM (active) and 3.1 nM (active); in experiment [3] it was 0.189 nM (active) and 0.519 nM (active); in [4], 0.272 nM (active) and 0.0819 nM (active); in experiment [6], 0.598 nM (active) and 0.0823 nM (active); in experiment [7] it was 1.1 nM (active) and 0.373 nM (active). Moreover, the half-maximal activity concentration (AC50) in experiment [8] is 0.111 nM (active) and 0.0826 nM (active); in [9], 3.94 nM (active) and 1.23 nM (active). Also, the outcome in experiment [10], in experiment [12], in [13], in experiment [15], in experiment [16] and in experiment [17] was inactive. Moreover, the compound was classed as inactive in experiment [18].

Values taken from PubChem BioAssay (EPA / NIEHS).
